Structures can show the parent of a compound that is named as a salt.
Legend:
Assay in all cases: Euclidean distance of Cell Painting phenotypic profile (signed KS, 77 features) to DMSO centroid (dimensionless distance); 5 or 10 uM (library dependent); higher = stronger phenotypic change vs DMSO (phenoactivity)
Settings in all cases: 48 h
786-O = test system: 786-O
Summary of the method: (§1)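 Library compounds were applied at 10 or 5 uM, depending on the library, with 0.1% DMSO final, for 48 h to five cancer lines and a healthy fibroblast line. After staining, cells were imaged confocally at 20X across 9 fields per well, and Harmony extracted 77 features, each scored as a signed Kolmogorov-Smirnov statistic against vehicle wells on the same plate. Phenoactivity is the Euclidean distance between each profile and the median vehicle profile, with profiles first plate-position corrected, correlation-weighted and averaged over replicates at the top dose.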

A549 = test system: A549
Summary of the method: as §1

DU145 = test system: DU145
Summary of the method: as §1

FB = test system: FB
Summary of the method: as §1

HEPG2 = test system: HEPG2
Summary of the method: as §1

OVCAR4 = test system: OVCAR4
Summary of the method: as §1

Compound	Euclidean distance (786-O)	Euclidean distance (A549)	Euclidean distance (DU145)	Euclidean distance (FB)	Euclidean distance (HEPG2)	Euclidean distance (OVCAR4)
O=[N+]([O-])c1ccc2c(c1)S(=O)(=O)C=C2 [Stattic]	5.16	2.51	2.61	3.89	1.16	4.56
O=C(O)c1ccccc1C(=O)Nc1ccc(S(=O)(=O)Nc2nccs2)cc1 [Phthalylsulfathiazole]	1.08	1.02	0.914	1.11	0.685	0.869
O[C@@H](COc1cccc2ncccc12)CN1CCN(C2c3ccccc3[C@@H]3[C@H](c4ccccc42)C3(F)F)CC1 (stereo partly specified)	1.12	1.33	0.754	0.764	0.675	1.43
CN(C)CCCN1c2ccccc2Sc2ccccc21 [Promazine hydrochloride]	1.46	0.965	2.09	1.9	2.01	1.58
COC[C@H]1C[C@@H](c2nc(-c3ccc4c(c3)COc3cc5c(ccc6nc([C@@H]7CC[C@H](C)N7C(=O)[C@@H](NC(=O)OC)C(C)C)[nH]c65)cc3-4)c[nH]2)N(C(=O)[C@H](NC(=O)OC)c2ccccc2)C1 [Velpatasvir]	1.14	1.43	1.28	2.05	1.32	1.1
CNC(=O)Nc1ccc(-c2nc(N3CC4CCC(C3)O4)c3cnn(C4CCC5(CC4)OCCO5)c3n2)cc1	4.15	3.37	2.25	4.69	3.38	4.35
CCCNS(=O)(=O)Nc1ncnc(OCCOc2ncc(Br)cn2)c1-c1ccc(Br)cc1 [Macitentan]	1.36	0.708	0.918	0.878	0.806	0.809
CNC[C@H](O)[C@@H](O)[C@H](O)[C@H](O)CO [Meglumine]	1.78	1.75	2.13	1.59	0.652	1.67
CC(C)OC(=O)C(C)(C)Oc1ccc(C(=O)c2ccc(Cl)cc2)cc1 [Fenofibrate]	1.18	0.803	0.9	1.1	1.75	1.73
CCCCCCCCCCCCCCCCn1cc[n+](Cc2ccccc2)c1C	3.58	4.18	2.89	2.94	4.61	4.19
NC12CC3CC(CC(C3)C1)C2 [Amantadine HCl]	1.14	0.94	1.01	0.961	0.485	0.875
COC(=O)C1=C(C)NC(C)=C(C(=O)OCCN(C)Cc2ccccc2)C1c1cccc([N+](=O)[O-])c1 (stereo unspecified) [Nicardipine HCl]	1.27	1.28	0.897	0.903	1.24	1.31
CC(=O)N[C@H]1[C@H]([C@H](O)[C@H](O)CO)OC(C(=O)O)=C[C@@H]1NC(=N)N [Zanamivir]	1.74	1	0.755	0.983	0.8	1.21
C[C@@H]1COC(Nc2ccc3ncnc(Nc4ccc(OCc5nccs5)c(Cl)c4)c3c2)=N1 [Varlitinib]	1.45	1.22	1.15	1.15	2.16	1.56
Cc1ccc([C@@H]2O[C@H](CO)[C@@H](O)[C@H](O)[C@H]2O)cc1Cc1ccc(-c2ccc(F)cc2)s1 [Canagliflozin hemihydrate]	1.46	2.27	0.936	1.44	1.06	1.37
CCC(=O)Oc1ccc2c(c1)CCC1C2CCC2(C)C(OC(=O)CC)CCC12 (stereo not drawn) [17-Beta-Estradiol-3.17-Dipropionate]	1.55	0.8	1.46	1.21	0.326	0.98
COc1cc(-c2cc(-c3cccc(O)c3)cnc2N)cc(OC)c1OC	2.06	2.24	1.46	2.23	1.93	1.77
Cn1c(=O)cc(N2CCC[C@@H](N)C2)n(Cc2cc(F)ccc2C#N)c1=O [Trelagliptin]	0.94	0.495	0.985	0.998	0.668	0.953
O=S(=O)(O)c1cc(O)ccc1O [Ethamsylate]	0.716	0.847	0.74	1.11	0.713	1.57
COc1ccc([C@@H]2CC(=O)c3c(O)cc(O)cc3O2)cc1O [Hesperetin]	1.32	0.944	1.21	1.47	1.37	1.23
COc1ccc(C(=O)Nc2sc3c(c2C(N)=O)CCCC3)cc1OC	1.04	2.61	1.02	0.845	0.747	2.82
O=C(NNc1nc2cc(F)ccc2n2cccc12)c1cnccn1	3.74	2.78	2.25	3.85	2.84	5.56
CO[C@@]1(NC(=O)CSC[C@@H](N)C(=O)O)C(=O)N2C(C(=O)O)=C(CSc3nnnn3C)CS[C@@H]21 [Cefminox Sodium]	1.29	0.521	2.14	1.02	0.714	1.32

Compound	Euclidean distance (786-O)	Euclidean distance (A549)	Euclidean distance (DU145)	Euclidean distance (FB)	Euclidean distance (HEPG2)	Euclidean distance (OVCAR4)
Oc1c(Br)cc(Br)c2cccnc12 [Broxyquinoline]	0.96	0.988	1.01	1.03	0.735	0.981
CCC1(C)CC(=O)NC1=O (stereo unspecified) [Ethosuximide]	0.782	1.2	1.11	0.965	0.843	1.04
Cc1nc(-c2ccc(OCC(C)C)c(C#N)c2)sc1C(=O)O [Febuxostat]	0.758	0.915	0.667	0.514	0.375	0.978
CCOc1ccc(C[C@H]2NC(=O)CCSSC[C@@H](C(=O)N3CCC[C@H]3C(=O)N[C@@H](CCCN)C(=O)NCC(N)=O)NC(=O)[C@H](CC(N)=O)NC(=O)[C@H]([C@@H](C)O)NC(=O)[C@H]([C@@H](C)CC)NC2=O)cc1 [Atosiban Acetate]	1.21	1.46	1.05	1.59	1.37	1.9
Cc1cc(CN2CCN(c3c(Br)cnc4nc(-c5ccc(N6CCN(C)CC6)cc5)[nH]c34)CC2)no1	1.51	1.27	1.12	0.806	1.67	1.25
O=C(/C=C/c1ccc(CN(CCO)CCc2c[nH]c3ccccc23)cc1)NO [LAQ824 (Dacinostat)]	2.61	4.89	4.56	3.59	4.12	3.09
COC(=O)[C@]12CCC(C)(C)C[C@H]1[C@H]1C(=O)C=C3[C@@]4(C)C=C(C#N)C(=O)C(C)(C)[C@@H]4CC[C@@]3(C)[C@]1(C)CC2 [Bardoxolone Methyl]	5.4	5.71	5.63	2.1	4.01	6.33
O=C(O[C@@H]1Cc2c(O)cc(O)cc2O[C@@H]1c1cc(O)c(O)c(O)c1)c1cc(O)c(O)c(O)c1 [(-)-Epigallocatechin Gallate]	0.998	0.875	1.33	1.39	1.17	0.757
O=C(O[C@@H]1C[C@@H]2C[C@H]3C[C@H](C1)N2CC3=O)c1c[nH]c2ccccc12 [Dolasetron]	1.37	2.35	2.37	1.37	0.624	2.04
COCCNCc1ccc(-c2cc3nccc(Oc4ccc(NC(=O)C5(C(=O)Nc6ccc(F)cc6)CC5)cc4F)c3s2)nc1 [Sitravatinib (MGCD516)]	5.08	4.94	5.04	5.24	4.74	4.64
O=C(/C=C/c1ccc(O)c(O)c1)c1ccc(O)cc1O [Butein]	1.56	1.3	1.12	1.51	1.5	1.12
CCN(CC)CCOC(=O)c1ccc(N)cc1Cl [Chloroprocaine HCl]	0.962	0.947	0.943	0.861	0.503	1.07
NC(=O)c1cnc(N[C@@H]2CCCC[C@@H]2N)nc1Nc1cccc(-n2nccn2)c1	1.35	2.72	1.89	2.25	2.24	2.83
C[C@]12CC[C@@H]3c4ccc(O)cc4C[C@@H](CCCCCCCCC[S+]([O-])CCCC(F)(F)C(F)(F)F)[C@H]3[C@@H]1CC[C@@H]2O (stereo partly specified) [Fulvestrant]	1.83	1.67	0.894	1.18	0.76	1.56
CC(=O)NCCCS(=O)(=O)O [Acamprosate Calcium]	0.651	0.371	0.781	0.789	0.967	0.839
CNNCc1ccc(C(=O)NC(C)C)cc1 [Procarbazine HCl]	1.36	0.988	1.23	1.25	0.885	0.933
CCCc1nn(C)c2c(=O)[nH]c(-c3cc(S(=O)(=O)N4CCN(C)CC4)ccc3OCC)nc12 [Sildenafil Citrate]	1.87	1.4	1.4	0.899	0.957	1.28
COc1ccc(-c2cc(=S)ss2)cc1 [Anethole trithione]	1.49	1.04	1.18	1.03	0.61	1.06
Nc1nc(/C(=C/CC(=O)O)C(=O)N[C@@H]2C(=O)N3C(C(=O)O)=CCS[C@H]23)cs1 [Ceftibuten dihydrate]	1.22	0.568	1.24	1.2	1.17	0.987
O=c1[nH]cnc2nc[nH]c12 [Hypoxanthine]	1.19	1.2	1.16	1.66	0.856	2.43
CCN1CCN(Cc2ccc(Nc3ncc(F)c(-c4cc(F)c5nc(C)n(C(C)C)c5c4)n3)nc2)CC1	5.75	5.05	5.66	4.66	3.78	5.2
O=C1C(CC[S+]([O-])c2ccccc2)C(=O)N(c2ccccc2)N1c1ccccc1 (racemic) [(+/-)-Sulfinpyrazone]	1.01	1.79	1.38	1.22	0.755	0.993
COC(=O)C1=C(C)NC(C)=C(C(=O)OCC(C)C)C1c1ccccc1[N+](=O)[O-] (stereo unspecified) [Nisoldipine]	2.53	0.958	1.95	1.86	2.21	1.43
